Results on six molecules are retold here after PubChem BioAssay (EPA / NIEHS).

Where “and” joins values, the source holds several entries; their conditions need not be identical. Equal values may be shown once. A structure can be active in one record and inactive in another. Calls of active or inactive are those of the source. How the source made its calls: active means hit-call score of the fitted dose curve at least 0.9, where 1 is the maximum; inactive means score below 0.9.

Read-out in test [1]: Thrombomodulin, THBD (gene 7056)
Nature of the test: BSK_CASM3C_Thrombomodulin: BioMAP Diversity Plus: CASM3C Assay for Thrombomodulin Biomarker Activity (AID 2283051).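 Further: thrombomodulin protein level measured by ELISA 24 h after dosing.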 The following applies: primary human coronary artery smooth muscle cells; actives raise or lower the signal.

Read-out in test [2]: Tissue Factor, F3 (gene 2152)
Kind of test: BSK_CASM3C_TissueFactor: BioMAP Diversity Plus: CASM3C Assay for Tissue Factor Biomarker Activity (AID 2283052).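 Further: cell surface tissue factor protein level read by ELISA.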 As to conditions: primary human coronary artery smooth muscle cells; actives raise or lower the signal.

Read-out in test [3]: Interferon-gamma inducible Protein 10 (IP10), CXCL10 (gene 3627)
Nature of the test: BSK_hDFCGF_IP10: BioMAP Diversity Plus: hDFCGF Assay for Interferon-gamma inducible Protein 10 (IP10) Biomarker Activity (AID 2283053). The following applies: primary human foreskin fibroblasts; actives raise or lower the signal. In outline: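 Cells: human dermal foreskin fibroblasts. Exposure: 24 h post-dosing. Detection: IP-10 ELISA, with values expressed against DMSO controls and fitted in both directions.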

Read-out in test [4]: Urokinase-type plasminogen activator receptor (uPAR), PLAUR (gene 5329)
Nature of the test: BSK_CASM3C_uPAR: BioMAP Diversity Plus: CASM3C Assay for Urokinase-type plasminogen activator receptor (uPAR) Biomarker Activity (AID 2283054).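 Further: cell-surface uPAR protein level quantified by ELISA.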 The following applies: primary human coronary artery smooth muscle cells; actives raise or lower the signal.

Read-out in test [5]: Vascular cell adhesion molecule 1 (VCAM1), VCAM1 (gene 7412)
Kind of test: BSK_CASM3C_VCAM1: BioMAP Diversity Plus: CASM3C Assay for Vascular cell adhesion molecule 1 (VCAM1) Biomarker Activity (AID 2283055).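 Further: VCAM-1 protein level quantified by ELISA on the cells.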 As to conditions: primary human coronary artery smooth muscle cells; actives raise or lower the signal.

Read-out in test [6]: Collagen III, COL3A1 (gene 1281)
Nature of the test: BSK_hDFCGF_CollagenIII: BioMAP Diversity Plus: hDFCGF Assay for Collagen III Biomarker Activity (AID 2283056). As to conditions: primary human foreskin fibroblasts; actives raise or lower the signal. In short, it runs like this: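 Human foreskin primary fibroblasts were exposed to test chemicals for 24 h, after which collagen III was quantified by ELISA. Activity was fitted bidirectionally against DMSO as negative control and baseline.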

Read-out in test [7]: Epidermal growth factor receptor (EGFR), EGFR (gene 1956)
Kind of test: BSK_hDFCGF_EGFR: BioMAP Diversity Plus: hDFCGF Assay for Epidermal growth factor receptor (EGFR) Biomarker Activity (AID 2283057). The following applies: primary human foreskin fibroblasts; actives raise or lower the signal. In outline:
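Dosing human primary skin fibroblasts, then measuring surface EGFR by ELISA at 24 h, gives the endpoint; gains and losses relative to DMSO were fitted in both directions.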

Read-out in test [8]: Interleukin-8 (IL8), CXCL8 (gene 3576)
Nature of the test: BSK_hDFCGF_IL8: BioMAP Diversity Plus: hDFCGF Assay for Interleukin-8 (IL8) Biomarker Activity (AID 2283058). The following applies: primary human foreskin fibroblasts; actives raise or lower the signal. In outline: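 hDFCGF human dermal fibroblasts; 24 h chemical exposure; IL-8 by ELISA; bidirectional curve fit vs DMSO baseline; gain or loss of signal scored.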

A short description of test [9]: BSK_hDFCGF_Proliferation: Cell Proliferation Assessment in the BioMAP Diversity Plus: hDFCGF Assay (AID 2283059).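 Further: curves fitted for both rise and fall of signal versus DMSO baseline.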 The following applies: primary human foreskin fibroblasts. In short, it runs like this:
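Primary human foreskin fibroblasts, sub-confluent; […]; 10% TCA fix, 0.1% SRB stain, A560 total protein. Gain/loss fitted bidirectionally vs DMSO control.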

Read-out in test [10]: Macrophage colony-stimulating factor (MCSF), CSF1 (gene 1435)
Nature of the test: BSK_hDFCGF_MCSF: BioMAP Diversity Plus: hDFCGF Assay for Macrophage colony-stimulating factor (MCSF) Biomarker Activity (AID 2283060). As to conditions: primary human foreskin fibroblasts; actives raise or lower the signal. In outline:
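Human foreskin primary fibroblasts were treated with test chemical for 24 h, and M-CSF was then measured by ELISA. Data were fitted bidirectionally against DMSO as the negative control and activity baseline.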

The nature of test [11]: BSK_hDFCGF_SRB: Viability Assessment in the BioMAP Diversity Plus: hDFCGF Assay (AID 2283061).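 Further: cells exposed to compound for 24 h before the read.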 As to conditions: primary human foreskin fibroblasts. In short, it runs like this:
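Human foreskin primary fibroblasts were treated with compound and assessed 24 h after dosing. Total protein was measured by sulforhodamine B staining (0.1% SRB after 10% TCA fixation, 560 nm read) as a cytotoxicity marker, with bidirectional fitting against DMSO baseline.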

Read-out in test [12]: TIMP metallopeptidase inhibitor 1 (TIMP1), TIMP1 (gene 7076)
Nature of the test: BSK_hDFCGF_TIMP1: BioMAP Diversity Plus: hDFCGF Assay for TIMP metallopeptidase inhibitor 1 (TIMP1) Biomarker Activity (AID 2283062). As to conditions: primary human foreskin fibroblasts; actives raise or lower the signal. In outline:
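Primary human foreskin fibroblasts in the hDFCGF system were dosed with compound for 24 h, then TIMP-1 was measured by ELISA. Activity was fitted bidirectionally relative to DMSO control; parallel SRB staining assessed cytotoxicity.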

Read-out in test [13]: Monokine induced gamma interferon (MIG), CXCL9 (gene 4283)
Kind of test: BSK_hDFCGF_MIG: BioMAP Diversity Plus: hDFCGF Assay for Monokine induced gamma interferon (MIG) Biomarker Activity (AID 2283063). The following applies: primary human foreskin fibroblasts; actives raise or lower the signal. In short, it runs like this:
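ELISA read-out of MIG from primary human dermal fibroblasts 24 h post-dosing. Gain or loss of signal fitted bidirectionally, DMSO as baseline.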

Read-out in test [14]: Matrix Metallopeptidase 1 (MMP1), MMP1 (gene 4312)
Kind of test: BSK_hDFCGF_MMP1: BioMAP Diversity Plus: hDFCGF Assay for Matrix Metallopeptidase 1 (MMP1) Biomarker Activity (AID 2283064). As to conditions: primary human foreskin fibroblasts; actives raise or lower the signal. In short, it runs like this:
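MMP1 levels quantified by ELISA 24 h after dosing human dermal fibroblast cultures, with parallel SRB total-protein staining for overt cytotoxicity. Data fitted in both directions against DMSO baseline.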

Read-out in test [15]: Vascular cell adhesion molecule 1 (VCAM1), VCAM1 (gene 7412)
Kind of test: BSK_hDFCGF_VCAM1: BioMAP Diversity Plus: hDFCGF Assay for Vascular cell adhesion molecule 1 (VCAM1) Biomarker Activity (AID 2283065).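 On AC50: VCAM-1 protein level quantified by ELISA after 24 h chemical exposure.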 As to conditions: primary human foreskin fibroblasts; actives raise or lower the signal. In short, it runs like this: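 Primary human foreskin fibroblasts (hDFCGF system) were dosed with chemical and VCAM-1 was measured by ELISA 24 h later. Bidirectional curve fitting used DMSO as negative control and activity baseline.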

Read-out in test [16]: Plasminogen activator inhibitor-1 (PAI1), SERPINE1 (gene 5054)
Nature of the test: BSK_hDFCGF_PAI1: BioMAP Diversity Plus: hDFCGF Assay for Plasminogen activator inhibitor-1 (PAI1) Biomarker Activity (AID 2283066). The following applies: primary human foreskin fibroblasts; actives raise or lower the signal. In short, it runs like this: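 Fibroblasts from human foreskin were treated with test chemical. After 24 h, PAI-1 was measured by ELISA. Activity was fitted in both directions relative to DMSO.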

Read-out in test [17]: Intercellular Adhesion Molecule 1 (ICAM1), ICAM1 (gene 3383)
Kind of test: BSK_KF3CT_ICAM1: BioMAP Diversity Plus: KF3CT Assay for Intercellular Adhesion Molecule 1 (ICAM1) Biomarker Activity (AID 2283067). The following applies: primary human keratinocytes with fibroblasts; actives raise or lower the signal. In short, it runs like this:
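Human keratinocyte plus foreskin fibroblast primary co-culture was exposed to chemical for 24 h. ICAM-1 was then quantified by ELISA, and the data were fit bidirectionally against DMSO as the negative control and baseline.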

Read-out in test [18]: Interferon-gamma inducible Protein 10 (IP10), CXCL10 (gene 3627)
Kind of test: BSK_KF3CT_IP10: BioMAP Diversity Plus: KF3CT Assay for Interferon-gamma inducible Protein 10 (IP10) Biomarker Activity (AID 2283068). The following applies: primary human keratinocytes with fibroblasts; actives raise or lower the signal. In outline:
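In a primary skin co-culture of keratinocytes and fibroblasts, IP-10 is quantified by ELISA at 24 h after dosing. SRB staining of parallel wells monitors overt toxicity. Curves are fitted both directions against DMSO.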

Test [19] can be described thus: BSK_KF3CT_SRB: Viability Assessment in the BioMAP Diversity Plus: KF3CT Assay (AID 2283069). The following applies: primary human keratinocytes with fibroblasts. In short, it runs like this: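 Cytotoxicity was gauged by SRB staining (0.1% SRB, 10% TCA fixation, 560 nm) of parallel cultures at 24 h. The cells were primary human skin keratinocytes co-cultured with fibroblasts, and activity was fitted in both directions against DMSO.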

Read-out in test [20]: Interleukin-1 alpha (IL1a), IL1A (gene 3552)
Kind of test: BSK_KF3CT_IL1a: BioMAP Diversity Plus: KF3CT Assay for Interleukin-1 alpha (IL1a) Biomarker Activity (AID 2283070). The following applies: primary human keratinocytes with fibroblasts; actives raise or lower the signal. In outline: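 IL-1a was detected by ELISA 24 h after chemical treatment of a co-culture of human skin keratinocytes and foreskin fibroblasts. Gain or loss of signal was fitted against the DMSO baseline.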

For the molecule `c1ccc2c(c1)sc1ccccc12`, the result in [1], in test [2], in test [3], in [4], in test [5] and in [6] was inactive. Moreover, the result in [7], in [8], in test [9], in test [10], in test [11] and in test [12] was inactive. Besides, the outcome in [13], in test [14], in test [15], in test [16], in test [17] and in test [18] was inactive. Also, the outcome in test [19] and in test [20] was inactive.
In the case of `Cc1ccc(N)cc1N`, the result in test [1], in test [2], in test [3], in [4], in test [5] and in test [6] was inactive. In addition, the outcome in test [7], in test [8], in [9], in [10], in test [11] and in test [12] was inactive. Besides, the result in test [13], in test [14], in test [15], in [16], in test [17] and in [18] was inactive. In addition, the outcome in test [19] and in test [20] was inactive.
A word on the AC50: it is the concentration giving half of the maximal activity seen. Regarding `Nc1ccc2ccccc2c1`, the AC50 in test [1] is 12.5 µM (active). In addition, the outcome in test [2], in test [3], in [4], in test [5], in test [6] and in [7] was inactive. Moreover, the outcome in test [8], in test [9], in test [10], in test [11], in test [12] and in test [13] was inactive. Besides, the outcome in [14], in test [15], in test [16], in test [17], in test [18] and in test [19] was inactive. The result in [20] was inactive.
For `OCC(F)(F)OC(F)(F)C(F)(F)OC(F)(F)C(F)(F)OC(F)(F)F`, the outcome in test [1], in [2], in [3], in test [4], in test [5] and in [6] was inactive. For the same molecule, the result in test [7], in test [8], in [10], in test [14], in test [15] and in test [16] was inactive. Further, the AC50 in test [5] is 30 µM (active); in test [13], 16 µM (active) and 14.7 µM (active); in test [15], 19.3 µM (active); in [17] it was 48.3 µM (active) and 46.3 µM (active); in [18], 53.8 µM (active) and 53.2 µM (active); in test [19], 48.3 µM (active) and 48.1 µM (active). In test [20], the concentration at half-maximal activity (AC50) is 41.4 µM (active) and 44.4 µM (active).
As for `CC(O)C(F)(F)C(F)(F)F` (centres undefined), the half-maximal activity concentration (AC50) in test [1] was 3.08 µM (active). In addition, the result in test [1], in test [2], in [3], in test [4], in test [5] and in test [6] was inactive. The outcome in test [7], in test [8], in [9], in [10], in [12] and in [13] was inactive. The outcome in test [14], in [15], in test [16], in test [17], in test [18] and in test [19] was inactive. In test [20], the outcome was inactive.
As for `O=C(O)C(F)(OC(F)(F)C(F)(F)C(F)(F)F)C(F)(F)F` (centres undefined), the concentration at half-maximal activity (AC50) in test [1] was 2.48 µM (active). The outcome in test [1], in test [2], in test [3], in test [4], in test [5] and in test [6] was inactive. Besides, the result in test [7], in test [8], in [9], in [10], in [11] and in test [13] was inactive. For the same molecule, the result in [14], in test [15], in test [16], in test [17], in [18] and in test [19] was inactive. Moreover, the outcome in test [20] was inactive.
